# Laboratory results published in paper PMC4336329 (PLoS ONE, 2015).
# The whole screen tested about 310,000 compounds, of which about 14,000 (4.5%) showed an effect of 50% or more. Effects have a minus sign here. The list comes from a sample in which strong results are over-represented; it also holds similar structures and randomly drawn compounds.
# Target: human ether-à-go-go-related gene (hERG) potassium channel (human, UniProt Q12809)
# Assay: primary screen, population patch clamp on CHO cells stably expressing hERG; higher = less effect of the substance
# 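Note: peak tail current of the secondary pulse compared with the same well before compound.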
# human ether-à-go-go-related gene (hERG) potassium channel, sequence (Q12809 whole entry, looked up): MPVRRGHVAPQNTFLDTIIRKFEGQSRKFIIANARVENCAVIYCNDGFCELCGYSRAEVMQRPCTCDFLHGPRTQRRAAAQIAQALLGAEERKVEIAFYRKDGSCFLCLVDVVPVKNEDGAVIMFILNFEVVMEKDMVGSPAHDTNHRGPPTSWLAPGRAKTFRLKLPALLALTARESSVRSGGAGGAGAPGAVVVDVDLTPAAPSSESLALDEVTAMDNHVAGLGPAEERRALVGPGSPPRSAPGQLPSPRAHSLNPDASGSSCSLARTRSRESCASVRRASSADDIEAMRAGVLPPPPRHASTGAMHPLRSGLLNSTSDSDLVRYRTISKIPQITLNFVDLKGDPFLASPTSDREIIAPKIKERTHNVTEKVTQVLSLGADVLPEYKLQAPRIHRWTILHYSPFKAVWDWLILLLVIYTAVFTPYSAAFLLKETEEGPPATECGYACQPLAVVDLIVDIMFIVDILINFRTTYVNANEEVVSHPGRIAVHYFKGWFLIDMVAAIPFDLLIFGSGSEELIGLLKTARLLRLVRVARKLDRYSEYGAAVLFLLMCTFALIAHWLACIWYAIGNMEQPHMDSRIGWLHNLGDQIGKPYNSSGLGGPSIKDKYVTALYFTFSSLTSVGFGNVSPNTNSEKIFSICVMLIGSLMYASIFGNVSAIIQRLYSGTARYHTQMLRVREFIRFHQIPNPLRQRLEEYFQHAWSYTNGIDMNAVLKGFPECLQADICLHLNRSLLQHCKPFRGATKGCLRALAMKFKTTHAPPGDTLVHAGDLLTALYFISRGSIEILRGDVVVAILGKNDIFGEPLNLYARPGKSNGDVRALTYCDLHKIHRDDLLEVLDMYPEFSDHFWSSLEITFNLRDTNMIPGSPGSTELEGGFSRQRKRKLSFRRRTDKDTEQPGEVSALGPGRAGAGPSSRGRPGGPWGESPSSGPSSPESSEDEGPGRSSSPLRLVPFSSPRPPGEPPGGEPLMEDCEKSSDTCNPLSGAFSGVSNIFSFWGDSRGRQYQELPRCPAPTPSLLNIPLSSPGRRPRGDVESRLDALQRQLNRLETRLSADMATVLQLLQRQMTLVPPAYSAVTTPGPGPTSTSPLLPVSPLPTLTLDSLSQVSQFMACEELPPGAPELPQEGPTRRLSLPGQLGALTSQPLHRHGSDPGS
row,Structure (SMILES),"hERG current change (%, negative = inhibition) at 10uM"
1,O=C(Cc1ccsc1)N1CCN(S(=O)(=O)c2cc(C(F)(F)F)cc(C(F)(F)F)c2)CC1,1.69%
2,Cc1c(NC(=O)CSc2nccn2C)c(=O)n(-c2ccccc2)n1C,10.9%
3,CC(C)N(Cc1nc(-c2ccc(Cl)cc2)no1)Cc1nccn1C,-50.4%
4,CCn1c(SCC(=O)NC(C)(C)C)nnc1-c1ccoc1C,-18.5%
5,CCc1ccc(-c2csc(NC(=O)c3cccnc3)n2)cc1,-3.93%
6,O=C(NCc1cccnc1)NC1CC(=O)N(c2ccc3c(c2)OCCO3)C1 (stereo not shown),-0.536%
7,Cc1cccc(-n2nc(C(=O)c3ccco3)cc(-c3nc4ccccc4[nH]3)c2=N)c1,-65.7%
8,ClCC1NCC(c2ccccc2Cl)c2c1[nH]c1ccccc21 (stereo not shown),0.482%
9,Cc1sc2c(c1C)C(c1ccc(C(C)(C)C)cc1)=NCC(=O)N2CC(=O)Nc1nccs1,-17.9%
10,CCOC(=O)N1CCC(N2Cc3cccc(C(=O)Nc4cc(F)ccc4F)c3C2=O)CC1,-23.1%
11,CN(Cc1ccccc1)C(=O)CNC(=O)Cn1cnc2ccccc2c1=O,-7.88%
12,O=C(Nc1ccccc1N1CCCC1)C1CCN(C(=O)c2ccc(F)cc2)CC1,-27.8%
13,COc1ccc(NC(=S)N(Cc2ccc(Cl)cc2)Cc2ccc(C(=O)O)cc2)cc1Cl,-3.51%
14,CCOC(=O)C1CCN(C(=O)c2cc(S(=O)(=O)N3CCOCC3)c(Cl)cc2Cl)CC1,-50.1%
15,COCCCNC(=O)Cn1ccc(N)nc1=O,11.4%
16,Cc1cc(C)nc(/N=C(\N)Nc2ccc(S(N)(=O)=O)cc2)n1,14.9%
17,Cc1cccn2c(=O)c(/C=C(\C#N)C(=O)NCc3ccco3)c(N3CCCCCC3)nc12,-36.5%
18,O=C(c1cc2cc([N+](=O)[O-])ccc2oc1=O)N1CCN(c2ncccn2)CC1,-0.285%
19,Cc1ccccc1CN1CCN(CC(=O)NCCCN2CCN(c3ccc(F)cc3)CC2)C1=O,-71.2%
20,CCCCc1cc2c(cc1NC(=O)CN1CCCCC1)OCCO2.Cl,3.82%
21,CCN(CC)S(=O)(=O)c1ccc2c(c1)nc(CCC(=O)OCC(=O)Nc1c(F)cccc1F)n2C,-34.6%
22,COc1cccc(C(=O)COc2ccc3c(C)cc(=O)oc3c2)c1,-70.8%

row,Structure (SMILES),"hERG current change (%, negative = inhibition) at 10uM"
1,Cc1cnc(C(=O)NC2CC(C)(C)Cc3c2cnn3-c2ccccc2)cn1 (stereo not shown),-39%
2,CCN(CC)S(=O)(=O)c1ccc(F)c(C(=O)OC2CC(C)OC2=O)c1 (stereo not shown),-2.4%
3,CCc1ccc(C(=O)CN(C#N)c2nc(C)cc(C)n2)cc1,-75.6%
4,Cc1ccc(NC(=O)CN2CCN(CCN=CC3=C(O)CC(c4ccccc4)CC3=O)CC2)cc1 (stereo not shown),-67.4%
5,CN(C)CCCN=Cc1c(O)n(Cc2ccc3c(c2)OCO3)c(=O)c2ccccc12,-49.1%
6,NC(=O)CC(NC(=O)c1ccccc1)c1ccc(N2CCN(c3ccccc3)CC2)c([N+](=O)[O-])c1 (stereo not shown),1.33%
7,COc1ccc(/C=C(/NC(=O)c2ccc(Br)cc2)C(=O)N2CCOCC2)cc1,5.5%
8,CC(=O)c1ccc(S(=O)(=O)NCCc2cn3ccc(C)cc3n2)cc1,-29.9%
9,Cc1cccn2c(=O)c(/C=C(\C#N)S(=O)(=O)c3ccccc3)c(N3CCN(C)CC3)nc12,-45.5%
10,Cc1ccc(CN2CCN(C(=O)c3ccco3)CC2)cc1,-13.5%
11,CN1C(C(=O)NCC2CC2)CC2Cn3c(nc4cc5ccccc5cc43)C21 (stereo not shown),-21.2%
12,c1ccc(Cn2cc(CN3CCCO3)c(-c3ccc4c(c3)OCO4)n2)cc1,15.9%
13,CCOc1ccccc1NC(=S)NCCc1ccccc1,4.14%
14,COc1ccc(CC2(CO)CCN(Cc3ccc(OC(F)(F)F)cc3)CC2)cc1,-75.1%
15,CC1CCCN(C(=S)Nc2ccc3nc4n(c(=O)c3c2)CCCCC4)C1 (stereo not shown),-66.1%
16,COc1ccc(C(CNC(=O)c2oc3ccccc3c2C)N2CCCC2)cc1 (stereo not shown),-43.8%
17,CN(C)c1ccc(/C=C(\NC(=O)c2ccccc2)C(=O)NCCCn2ccnc2)cc1,-9.78%
18,CN(C)S(=O)(=O)N1CCN(c2cc(Cl)ccc2Cl)CC1,-8.38%
19,CCC1CCCCN1CC(=O)c1ccc(OC(F)F)cc1 (stereo not shown),-77.7%
20,CN(C)CCNC(=O)c1ccc(CS(=O)(=O)c2ccc(Br)cc2)o1,-3.14%
21,CC1=C(C(=O)Nc2ccccc2)C(c2ccco2)NC(=O)N1 (stereo not shown),14.5%
22,O=C(c1cc2nc(-c3ccccc3)cc(-c3ccccc3)n2n1)N1CCC2(CC1)OCCO2,-49.4%

row,Structure (SMILES),"hERG current change (%, negative = inhibition) at 10uM"
1,O=C(CCC(=O)N1CCOc2ccccc21)NCCCN1CCN(Cc2ccccc2)CC1,-79.8%
2,O=C(Nc1cccc(Cl)c1N1CCOCC1)c1cc([N+](=O)[O-])ccc1N1CCOCC1,-21.1%
3,CC1(C)CC(NC(=O)C(F)(F)F)CC(C)(C)N1OC(=O)c1ccco1,1.13%
4,Cc1ccccc1NC1=NCC(c2ccc([N+](=O)[O-])cc2)S1 (stereo not shown),-44.9%
5,CCN(CC)CCNC(=O)CCc1c(C)nc2c(c(C)nn2-c2ccc(C)c(C)c2)c1C,-62.3%
6,CCC(=O)c1ccc(OCC(O)CN2CCN(C(c3ccccc3)c3ccccc3)CC2)cc1 (stereo not shown),-67.2%
7,COc1ccc(/C=N/Nc2nnc(Cc3ccc(OC)c(OC)c3)c(=O)[nH]2)cc1OC,18.9%
8,COc1ccc(NC(=S)NCCN2CCOCC2)cc1,21.7%
9,O=C(NCCCN1CCCC1)c1ccc(CS(=O)(=O)c2c(Cl)cccc2Cl)o1,-10.5%
10,CC(CN1CCOCC1)OC(=O)C(C)(c1ccccc1)c1ccccc1 (stereo not shown),-8.05%
11,COc1cc2[nH]c3c(=O)n(CCN(C(C)C)C(C)C)cnc3c2cc1OC,-13.3%
12,Cc1cc(S(=O)(=O)N2CCOCC2)ccc1NC(=O)c1ccc(F)cc1,1.32%
13,O=c1c2ccccc2nnn1Cc1ccccc1,35.3%
14,CCOC(=O)COc1c(Br)cc(/C=C2\SC(=O)N(CC(=O)N3CCCC3)C2=O)cc1OC,-24%
15,O=C(CCn1c(SCC(=O)NCc2ccco2)nc2ccccc2c1=O)NCCc1ccccc1,-34.5%
16,Cc1cccc(C)c1NC(=O)CN(C)CC(=O)N(C)CC(=O)Nc1ccccc1Br,14%
17,O=S(=O)(c1cccc(C(F)(F)F)c1)N1CCC(c2nc3ccccc3[nH]2)CC1,0.277%
18,COc1ccc(-n2c(SCC(=O)Nc3nccs3)nc3c(c2=O)SC(C)C3)cc1 (stereo not shown),-13.5%
19,CC(NC(=O)CN(C)S(=O)(=O)c1ccc(F)cc1)C1CC2CCC1C2 (stereo not shown),-2.34%
20,Cc1ccn2cc(CCNS(=O)(=O)c3ccc4ccccc4c3)nc2c1,-39.6%
21,COc1ccccc1C(=O)NCc1ccccn1,18.4%
22,CCCCC(CC(O)COCCC)C(=O)NN (stereo not shown),16.1%

row,Structure (SMILES),"hERG current change (%, negative = inhibition) at 10uM"
1,Cl.OC(CNC1CCCC1)COCCOc1ccc(Br)cc1 (stereo not shown),-27.4%
2,COc1ccc(CCN(C)C(=O)Cc2ccc(-c3ccccc3)cc2)cc1OC,-0.187%
3,COc1ccc(OC)c(CNCCc2ccc(OC)c(OC)c2)c1.O=C(O)C(=O)O,5.38%
4,CN1C(CC(=O)Nc2ccc(Cl)cc2Cl)c2ccccc2CC1(C)C (stereo not shown),-76.7%
5,O=[N+]([O-])c1ccc(C2CN=C(Nc3ccccc3)S2)cc1 (stereo not shown),-60.2%
6,N#C/C(=N\Nc1ccccc1)C(=N)N1CCOCC1,-7.71%
7,OCCn1nc2c3ccccc3nc-2n(-c2ccccc2)c1=S,-9.49%
8,Cc1cccc(C)c1NC(=O)CSc1nnc(Cn2nnc(-c3ccccc3)n2)n1-c1ccccc1,-22.3%
9,CCOc1ccccc1CN1CCN(Cc2ccc(C)o2)C(CCO)C1 (stereo not shown),-12.9%
10,COc1cc(/C=N/NC(=O)CCOc2ccccc2C)cc(Br)c1O,-16.4%
11,COc1cc(CN2CCC(Cc3ccccc3)CC2)cc(OC)c1OC.O=C(O)C(=O)O,-52.8%
12,CCCCn1c(O)c(C(CC)=NCCCN(C)C)c(=O)[nH]c1=O,-29.2%
13,CN1CCN(C(=O)CCc2ncc(C(F)(F)F)cc2Cl)CC1,11.7%
14,COc1ccc(C(=O)C[n+]2cccc3cc(OC)ccc32)cc1.[Br-],6.04%
15,Cl.c1cncc(CNc2ncnc3sc4c(c23)CCC4)c1,-56.2%
16,N#Cc1ccsc1NC(=O)COC(=O)c1cc(Br)ccc1O,-22.2%
17,O=C(CN1CCN(S(=O)(=O)c2ccccc2)CC1)Nc1cccc(C(F)(F)F)c1,-56.2%
18,Cc1ccc(C(NC(=O)c2ccccc2S(C)(=O)=O)c2ccccc2)cc1 (stereo not shown),-30.3%
19,Cl.O=C1CC(=C(c2ccccc2)c2ccccc2)C(=O)N1CCCCN1CCN(c2cccc(Cl)c2)CC1,-46%
20,Cc1cc(C)c(-c2cc(C)nc3ncnn23)c(C)c1,7.75%
21,O=C(NCCC1=CCCCC1)c1ccc(Br)o1,-4.78%
22,CN(C)c1ccc(/C=C(/NC(=O)c2ccccc2)C(=O)NCCCn2ccnc2)cc1,0.277%
